{
  "source": "PubChem BioAssay AID2314",
  "about": "(National Center for Advancing Translational Sciences (NCATS), 2010)",
  "note": "About 37,000 (12%) of roughly 300,000 compounds were called active. The sample as a whole holds a higher share of actives than the screen did. A number with no mark means an inactive call. Cut-off read from the data, not from the text of the source: active = max response mostly above about 13% (no sharp cut-off); inactive = mostly below about 14%.",
  "data": [
    {"experiment": "Cycloheximide Counterscreen for Small Molecule Inhibitors of Shiga Toxin; note: read at 38.3 µM for the half of the compounds with a filed dose; 0% is about no effect", "conditions": "cell reporter, cycloheximide protein synthesis inhibition counterscreen; hits give high values", "values": [
      {"smiles": "COCCn1c(=O)[nH]c(=O)c2cc(C(=O)c3cc(OC)ccc3O)cnc21", "max response": "-3.24%"},
      {"smiles": "O=C(NC(=S)Nc1ccc(Cl)c(C(=O)O)c1)c1cncc(Br)c1", "max response": "1.31%"},
      {"smiles": "COc1ccccc1C1/C(=C(/O)c2ccc(OC(C)C)cc2)C(=O)C(=O)N1c1cc(C)on1", "note": "(stereo not drawn)", "max response": "-2.72%"},
      {"smiles": "Nc1nc(NCc2ccccc2)n(-c2ccccc2)n1", "max response": "-3.49%"},
      {"smiles": "Cc1cc(C(C)(C)C)oc1C(=O)N(CC(=O)NC1CCCC1)Cc1ccc(Cl)cc1", "max response": "2.13%"},
      {"smiles": "O=C1NC(=O)C(c2ccc(Cl)cc2)N1", "note": "(stereo not drawn)", "max response": "-2.12%"},
      {"smiles": "CC(C)OC(=O)C(C#N)c1nc2ccccc2nc1N1CCN(Cc2ccccc2)CC1", "note": "(stereo not drawn)", "max response": "-2.37%"},
      {"smiles": "CCCCCCCCC(=O)NCCOc1ccccc1", "max response": "-1.44%"},
      {"smiles": "Cc1nn2c(NCCN(C)C)c3c(nc2c1-c1ccccc1)CCC3", "max response": "-2.49%"},
      {"smiles": "CCn1nc(C)c(CN2CCN(Cc3ccc(OC)c(C)c3C)C(CCO)C2)c1C", "note": "(stereo not drawn)", "max response": "-1.08%"},
      {"smiles": "CC(C)(C)NC(=O)c1cccc(NC(=O)Cc2ccc(Br)cc2)c1", "max response": "-3.99%"},
      {"smiles": "O=C(CC1SCCNC1=O)Nc1ccc(Cl)cc1", "note": "(stereo not drawn)", "max response": "21.9% (active)"},
      {"smiles": "N#C/C(=C(/O)COc1cccc2ccccc12)c1nc2ccccc2[nH]1", "max response": "2.08%"},
      {"smiles": "CN(C)CCCNC(=O)/C=C/c1ccc(OCc2c(F)cccc2Cl)cc1", "max response": "-2.24%"},
      {"smiles": "CC(C(=O)N=Nc1c(O)n(C)c2ccc(Br)cc12)n1cnc2ccccc2c1=O", "note": "(stereo not drawn)", "max response": "1.79%"},
      {"smiles": "COc1cc(/C=C/C(=O)N2CCc3ccccc3C2)cc(OC)c1OC", "max response": "0.558%"},
      {"smiles": "COc1ccccc1N1CCC(N2CCN(CC(C)(C)C)C(CCO)C2)CC1", "note": "(stereo not drawn)", "max response": "1.35%"},
      {"smiles": "O=C(NC1CCC(O)CC1)c1ccccc1OCc1ccc(F)cc1", "note": "(stereo not drawn)", "max response": "-3.74%"},
      {"smiles": "COc1ccc(N(Cc2cc3ccc(C)cc3[nH]c2=O)S(=O)(=O)c2ccccc2)cc1", "max response": "0.769%"},
      {"smiles": "COc1cccc(C(O)c2nc3ccccc3n2C)c1", "note": "(stereo not drawn)", "max response": "-2.8%"},
      {"smiles": "Cc1cccc(NC(=O)c2sc(-c3ccccc3)nc2-c2ccc([N+](=O)[O-])cc2)c1", "max response": "-2.46%"},
      {"smiles": "C=C(C)C(=O)Nc1cccc(C(C)=O)c1", "max response": "-4.07%"},
      {"smiles": "Cc1ccc(NC(=O)CN2CCc3ccccc3C2)cc1", "max response": "16.3% (active)"},
      {"smiles": "O=C(NNC(=O)c1ccc(Cl)cc1Cl)c1cccs1", "max response": "47.6% (active)"},
      {"smiles": "CC(=O)N1CCCc2cc(S(=O)(=O)N3CCCC(C(=O)N4CCN(c5cccc(Cl)c5)CC4)C3)ccc21", "note": "(stereo not drawn)", "max response": "8.4%"},
      {"smiles": "O=C(/C=C/Nc1ccccc1)c1cnc(-c2ccccc2)s1", "max response": "1.67%"},
      {"smiles": "Cc1cc(C)cc(C(=O)OCC(=O)NCCNC(=O)COC(=O)c2cc(C)cc(C)c2)c1", "max response": "19%"},
      {"smiles": "Cc1nc2ccc(S(=O)(=O)N(C)CC(=O)NC(C)c3ccccc3)cc2s1", "note": "(stereo not drawn)", "max response": "-0.483%"},
      {"smiles": "Cc1cccc(C)c1NC(=O)C1CCCN1C(=O)OC(C)(C)C", "note": "(stereo not drawn)", "max response": "6.96%"},
      {"smiles": "COc1ccc(C(=O)N(C)CC(O)c2ccccc2)cc1OC1CCN(C(C)=O)CC1", "note": "(stereo not drawn)", "max response": "3.8%"},
      {"smiles": "O=C(CC1NCCNC1=O)Nc1cc(Cl)cc(Cl)c1", "note": "(stereo not drawn)", "max response": "-5.54%"},
      {"smiles": "COc1ccc(-c2cn(-c3ccc(OC)cc3)c(=S)[nH]2)cc1", "max response": "37.9% (active)"},
      {"smiles": "CCOc1ccccc1NC(=S)NC(=O)CCc1ccccc1", "max response": "1.38%"},
      {"smiles": "COc1ccc(Nc2nc(NCc3ccco3)nc(N/N=C/c3ccccc3Cl)n2)cc1", "max response": "16.9% (active)"},
      {"smiles": "N#C/C(=C/c1ccc(-c2ccccc2[N+](=O)[O-])o1)C(=O)NCCN1CCCCC1", "max response": "2.31%"},
      {"smiles": "O=C(Nc1cccnc1Cl)c1cc(-c2ccccc2O)on1", "max response": "17%"},
      {"smiles": "Oc1ccccc1CNc1ncc(Br)cc1Br", "max response": "19.8% (active)"},
      {"smiles": "COc1ccc(-n2nc(C(=O)Nc3cc(OC)c(OC)c(OC)c3)c3ccccc3c2=O)c(OC)c1", "max response": "7.65%"},
      {"smiles": "Cc1ccc(-c2cc(C(=O)N3CCc4ccccc4C3)no2)cc1", "max response": "10.4%"},
      {"smiles": "COc1ccc(C(=O)NCCCN2CCOCC2)cc1Br", "max response": "0.527%"},
      {"smiles": "O=C(Nc1ccccc1C(=O)Nc1ccncc1)c1ccc([N+](=O)[O-])cc1", "max response": "-2.91%"},
      {"smiles": "CC1CCCCN1C(=O)Cn1c(=O)oc2cc(S(=O)(=O)N3CCCCC3)ccc21", "note": "(stereo not drawn)", "max response": "-1.34%"},
      {"smiles": "CCN(CCn1cccn1)Cc1nc(-c2ccc(C(=O)OC)cc2)no1", "max response": "-4.94%"},
      {"smiles": "Cc1cc(C)n(CCNS(=O)(=O)c2ccc(Cl)cc2)n1", "max response": "-1.13%"},
      {"smiles": "COc1cccc(C(=O)OCc2cc(=O)oc3c(C)c(C)ccc23)c1OC", "max response": "-3.37%"},
      {"smiles": "CCNc1nc(NC(C)C)nc(N2CC(=O)N(CC(=O)OCC)C2=N)n1", "max response": "-5.32%"},
      {"smiles": "N#C/C(C(=S)Nc1ccccc1)=C1/NN=C(N2CCOCC2)N1c1ccccc1", "max response": "0.28%"},
      {"smiles": "COC(=O)c1ccc(OC(=O)c2nn(C)cc2Cl)c(OC)c1", "max response": "8.01%"},
      {"smiles": "Clc1cccc(Cl)c1OCCOCCNCc1ccccc1", "max response": "1.5%"},
      {"smiles": "O=C(Nc1cc(N2CCOCC2)ncn1)NC1(C(F)(F)F)Oc2ccc(Cl)cc2O1", "note": "(stereo not drawn)", "max response": "45.4% (active)"},
      {"smiles": "Cc1ccc(C)c(NC(=O)c2ccc3nccnc3c2)c1", "max response": "5.91%"},
      {"smiles": "O=C(/C=C/c1cccc(C(F)(F)F)c1)N1CCN(c2ccccn2)CC1", "max response": "2.61%"},
      {"smiles": "FC(F)(F)Oc1ccc(-c2cn3cccnc3n2)cc1", "max response": "50.9% (active)"},
      {"smiles": "O=Cc1c(N2CCN(c3cccc(Cl)c3)CC2)nc2ccccn2c1=O", "max response": "3.1%"},
      {"smiles": "Nc1ncc(-c2cc3ccccc3oc2=O)s1", "max response": "43.5% (active)"},
      {"smiles": "CC(Sc1nnc(CNC(=O)c2ccccc2F)n1C)C(=O)Nc1nccs1", "note": "(stereo not drawn)", "max response": "-1.64%"},
      {"smiles": "Cc1ccc(Nc2nc(N)nc(CN3CCN(Cc4ccccc4)CC3)n2)cc1Cl", "max response": "-3.89%"},
      {"smiles": "COC(=O)C(C)n1cnc2c(nnn2-c2ccc(F)cc2)c1=O", "note": "(stereo not drawn)", "max response": "-2.37%"},
      {"smiles": "O=S(=O)(c1cnccc1N1CCN(/N=C/c2ccc(Br)cc2)CC1)N1CCCCC1", "max response": "-0.626%"},
      {"smiles": "O=C(CNC1CCCCC1)NCC1(c2ccccc2)CCCC1", "max response": "-3.76%"},
      {"smiles": "CCc1ccc(Oc2nc([N+](=O)[O-])nn2C)cc1", "max response": "-1.09%"},
      {"smiles": "O=S(=O)(Cc1cc(Cl)nc(-c2cccnc2)n1)c1ccccc1", "max response": "-0.203%"},
      {"smiles": "N#Cc1c(NC(=O)c2ccc(N3CCOCC3)c([N+](=O)[O-])c2)sc2c1CCCC2", "max response": "1.18%"},
      {"smiles": "CCc1cccc(C)c1N1C(=O)CN(Cc2ccccc2)C1=S", "max response": "-2.45%"},
      {"smiles": "COc1ccc(Br)cc1C1C2C=CCC(C)C2C(=O)N1Cc1ccccc1", "note": "(stereo not drawn)", "max response": "2.32%"},
      {"smiles": "CC1COc2ccccc2N1C(=O)c1ccc(F)cc1", "note": "(stereo not drawn)", "max response": "-4.53%"},
      {"smiles": "CCOc1ccccc1NC(=O)C1CCCN(S(=O)(=O)c2ccccc2)C1", "note": "(stereo not drawn)", "max response": "-1.93%"},
      {"smiles": "COc1cc2c(C(=O)N(C)c3cc(Cl)ccc3OC)cn(C)c(=O)c2cc1OC", "max response": "-3.47%"},
      {"smiles": "CCOC(=O)c1c(C)[nH]c(C)c1S(=O)(=O)N(C)CC(=O)Nc1ccccc1C", "max response": "-6.33%"},
      {"smiles": "CNC(=S)N/N=C/c1cn(Cc2ccc(C)cc2)c2ccccc12", "max response": "3.75%"},
      {"smiles": "O=C(N/N=C/c1c(O)n(C2CC2)c(=S)[nH]c1=O)c1ccccc1", "max response": "38.1% (active)"},
      {"smiles": "CCc1ccc(S(=O)(=O)N/N=C\\c2ccc([N+](=O)[O-])o2)cc1", "max response": "5.73%"},
      {"smiles": "COc1ccc(OC)c(C(=O)c2coc3ccc(OC)cc23)c1", "max response": "-2.15%"},
      {"smiles": "C[C@@H]1CC[C@@]2(OC1)O[C@H]1C[C@H]3[C@@H]4CC=C5C[C@@H](O)[C@H](O)C[C@]5(C)C4CC[C@]3(C)[C@H]1[C@@H]2C", "note": "(stereo partly drawn)", "max response": "-6.07%"},
      {"smiles": "O=C(CC1CCCCC1)NCc1ccccc1", "max response": "17.3% (active)"},
      {"smiles": "CCN(C(=O)COc1cccnc1[N+](=O)[O-])C1CCS(=O)(=O)C1", "note": "(stereo not drawn)", "max response": "-3%"},
      {"smiles": "COc1ccc(C)cc1NC(=O)CN(C)S(=O)(=O)c1ccc2c(c1)n(C)c(=O)c(=O)n2C", "max response": "0.886%"},
      {"smiles": "O=C(O)c1ccc(/C=C2/SC(=S)N(c3cccc(C(F)(F)F)c3)C2=O)cc1", "max response": "-7.16%"},
      {"smiles": "Cc1ncn2cc(-c3ccc(Cl)cc3Cl)[nH]c(=O)c12", "max response": "8.02%"},
      {"smiles": "COc1ccc(CCC(=O)OCC(=O)Nc2ccc(C)c(S(=O)(=O)N(C)C)c2)cc1", "max response": "-1.02%"},
      {"smiles": "CC(C)C(=O)Nc1ccc(C(=O)NNC(=O)c2cccs2)cc1", "max response": "19.4% (active)"},
      {"smiles": "CCOc1ccc(NC(=O)c2ccccc2NS(C)(=O)=O)cc1", "max response": "15.1% (active)"},
      {"smiles": "C[C@H](NC(=O)c1nc[nH]c1C(=O)NCC(=O)OC(C)(C)C)C(=O)OCc1ccccc1", "max response": "-0.808%"},
      {"smiles": "CC(OC(=O)c1ccccc1N1C(=O)C2C3CCC(C3)C2C1=O)C(=O)c1ccccc1", "note": "(stereo not drawn)", "max response": "-0.595%"},
      {"smiles": "Cc1cc(C)c(NC(=O)CS(=O)CC(=O)Nc2cccnc2)c(C)c1", "note": "(stereo not drawn)", "max response": "3.39%"},
      {"smiles": "O=C(O)c1ccc(S(=O)(=O)N2CCC(Cc3ccccc3)CC2)cc1", "max response": "-8.01%"},
      {"smiles": "Cc1ccc(C(=O)O)cc1-c1ccc(/C=C2\\SC(=O)N(CC(=O)Nc3ccc4c(c3)OCO4)C2=O)o1", "max response": "-2.31%"},
      {"smiles": "CSCc1ccc(C(=O)Nc2cc(C)cc(C)c2)cc1", "max response": "41.7% (active)"},
      {"smiles": "O=C(NNC(=S)Nc1ccc(F)cc1)[C@H]1C[C@@H]1c1ccccc1", "max response": "-2.55%"},
      {"smiles": "CC(=O)Nc1ccc(C(=O)N(C2=NC(C)CS2)c2ccc(Cl)cc2)cc1", "note": "(stereo not drawn)", "max response": "28.7% (active)"},
      {"smiles": "Clc1ccc(-n2nnnc2-c2cnc(-c3ccccn3)nc2-c2cccs2)cc1", "max response": "-3.52%"},
      {"smiles": "COc1cc(CCC(=O)N2CCN(c3ccccc3Cl)CC2)cc(OC)c1OC", "max response": "-5.65%"},
      {"smiles": "O=C(N/N=C/c1sc(N2CCCCC2)nc1-c1cccs1)c1cccnc1", "max response": "20.6% (active)"}
    ]}
  ]
}
